Data reported in ChEMBL document CHEMBL2218924, “A broad activity screen in support of a chemogenomic map for kinase signalling research and drug discovery” (Biochem J, 2013).

Target: T1, Serine/threonine-protein kinase Nek11 (Homo sapiens) (UniProt Q8NG66)
T1 sequence (whole entry): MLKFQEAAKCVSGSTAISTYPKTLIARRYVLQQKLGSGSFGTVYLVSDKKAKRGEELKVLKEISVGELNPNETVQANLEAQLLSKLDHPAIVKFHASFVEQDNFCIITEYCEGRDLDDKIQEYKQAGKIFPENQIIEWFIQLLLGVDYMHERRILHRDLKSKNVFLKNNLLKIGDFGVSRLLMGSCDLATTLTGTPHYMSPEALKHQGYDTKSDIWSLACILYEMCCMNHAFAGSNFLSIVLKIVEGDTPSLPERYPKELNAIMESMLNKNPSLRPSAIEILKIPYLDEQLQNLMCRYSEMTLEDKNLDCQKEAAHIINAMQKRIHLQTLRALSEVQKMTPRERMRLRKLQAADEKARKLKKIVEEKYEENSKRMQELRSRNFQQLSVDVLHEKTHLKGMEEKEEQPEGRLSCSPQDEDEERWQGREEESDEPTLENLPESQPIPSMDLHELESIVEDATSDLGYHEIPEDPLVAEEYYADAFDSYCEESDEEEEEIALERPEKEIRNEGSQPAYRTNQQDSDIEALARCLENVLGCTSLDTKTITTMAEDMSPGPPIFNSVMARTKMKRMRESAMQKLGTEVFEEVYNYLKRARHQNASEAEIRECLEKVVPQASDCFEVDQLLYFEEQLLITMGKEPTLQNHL
Conditions: at 10 µM

| SMILES | residual activity [%] |
| --- | --- |
| O=[N+]([O-])/C=C/c1ccc2c(c1)OCO2 | 106 |
| COc1cc(OC)c(/C=C2\C(=O)Nc3ccccc32)c(OC)c1 | 61 |
| CC(C)(C)c1cc(C=C(C#N)C#N)cc(Br)c1O | 109 |
| O=C1Nc2ccc3ncsc3c2/C1=C/c1c[nH]cn1 | 13 |
| O=c1[nH]c2ccccc2n1C1CCN(Cc2ccc(-c3nc4cc5[nH]cnc5cc4nc3-c3ccccc3)cc2)CC1 | 88 |
| CCn1cnc2c(Nc3cccc(Cl)c3)nc(N[C@@H]3CCCC[C@@H]3N)nc21 | 55 |
| N/C(=N\[N+](=O)[O-])N/N=C\c1ccc(-c2cccc([N+](=O)[O-])c2)o1 | 72 |
| CC(C)[C@H](CO)Nc1nc(Nc2cccc(Cl)c2)c2ncn(C(C)C)c2n1 | 38 |
| COC(=O)[C@@]1(O)C[C@H]2O[C@]1(C)n1c3ccccc3c3c4c(c5c6ccccc6n2c5c31)C(=O)NC4 | 9 |
| CCc1nc(-c2ccc(OC)cc2)[nH]c1-c1ccncc1 | 72 |
| COc1cc2ncnc(Nc3ccc(OCc4ccccc4)cc3)c2cc1OC | 101 |
| O=C1NC(=O)c2c1c1c3ccccc3n3c1c1c2c2ccccc2n1C1CCC3O1 | 87 |

Target: T2, Serine/threonine-protein kinase Nek2 (Homo sapiens) (UniProt P51955)
T2 sequence (whole entry): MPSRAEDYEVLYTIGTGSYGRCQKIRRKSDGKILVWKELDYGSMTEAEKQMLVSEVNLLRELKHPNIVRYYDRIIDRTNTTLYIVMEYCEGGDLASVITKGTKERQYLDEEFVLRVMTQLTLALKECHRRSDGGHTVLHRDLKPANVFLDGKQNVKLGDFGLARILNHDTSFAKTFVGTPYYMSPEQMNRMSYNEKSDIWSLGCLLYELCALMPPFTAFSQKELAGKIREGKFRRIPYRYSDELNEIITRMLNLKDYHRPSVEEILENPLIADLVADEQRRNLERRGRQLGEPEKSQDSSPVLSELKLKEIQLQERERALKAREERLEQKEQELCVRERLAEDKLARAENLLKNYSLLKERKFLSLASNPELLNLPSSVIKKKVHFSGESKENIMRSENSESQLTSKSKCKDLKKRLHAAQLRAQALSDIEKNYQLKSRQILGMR
Conditions: at 1 µM

| SMILES | residual activity [%] |
| --- | --- |
| O=[N+]([O-])/C=C/c1ccc2c(c1)OCO2 | 87 |
| COc1ccc2c(c[n+](C)c3c4cc5c(cc4ccc23)OCO5)c1OC | 76 |
| COc1cc(OC)c(/C=C2\C(=O)Nc3ccccc32)c(OC)c1 | 90 |
| O=C1Nc2ccc3ncsc3c2/C1=C/c1c[nH]cn1 | 64 |
| O=c1[nH]c2ccccc2n1C1CCN(Cc2ccc(-c3nc4cc5[nH]cnc5cc4nc3-c3ccccc3)cc2)CC1 | 86 |
| CCn1cnc2c(Nc3cccc(Cl)c3)nc(N[C@@H]3CCCC[C@@H]3N)nc21 | 98 |
| CC(C)[C@H](CO)Nc1nc(Nc2cccc(Cl)c2)c2ncn(C(C)C)c2n1 | 90 |
| COC(=O)[C@@]1(O)C[C@H]2O[C@]1(C)n1c3ccccc3c3c4c(c5c6ccccc6n2c5c31)C(=O)NC4 | 75 |
| CCc1nc(-c2ccc(OC)cc2)[nH]c1-c1ccncc1 | 112 |
| COc1cc2ncnc(Nc3ccc(OCc4ccccc4)cc3)c2cc1OC | 101 |
| C[S+]([O-])c1ccc(-c2nc(-c3ccc(F)cc3)c(-c3ccncc3)[nH]2)cc1 (centres undefined) | 114 |

Target: T2, Serine/threonine-protein kinase Nek2 (Homo sapiens)
Conditions: at 10 µM

| SMILES | residual activity [%] |
| --- | --- |
| c1cc(-c2cnn3cc(-c4ccc(OCCN5CCCCC5)cc4)cnc23)ccn1 | 86 |
| O=[N+]([O-])/C=C/c1ccc2c(c1)OCO2 | 98 |
| COc1ccc2c(c[n+](C)c3c4cc5c(cc4ccc23)OCO5)c1OC | 68 |
| COc1cc(OC)c(/C=C2\C(=O)Nc3ccccc32)c(OC)c1 | 91 |
| CC(C)(C)c1cc(C=C(C#N)C#N)cc(Br)c1O | 101 |
| O=C1Nc2ccc3ncsc3c2/C1=C/c1c[nH]cn1 | 39 |
| O=c1[nH]c2ccccc2n1C1CCN(Cc2ccc(-c3nc4cc5[nH]cnc5cc4nc3-c3ccccc3)cc2)CC1 | 84 |
| CCn1cnc2c(Nc3cccc(Cl)c3)nc(N[C@@H]3CCCC[C@@H]3N)nc21 | 55 |
| CC(C)[C@H](CO)Nc1nc(Nc2cccc(Cl)c2)c2ncn(C(C)C)c2n1 | 53 |
| COC(=O)[C@@]1(O)C[C@H]2O[C@]1(C)n1c3ccccc3c3c4c(c5c6ccccc6n2c5c31)C(=O)NC4 | 29 |
| CCc1nc(-c2ccc(OC)cc2)[nH]c1-c1ccncc1 | 105 |
| COc1cc2ncnc(Nc3ccc(OCc4ccccc4)cc3)c2cc1OC | 113 |
| C[S+]([O-])c1ccc(-c2nc(-c3ccc(F)cc3)c(-c3ccncc3)[nH]2)cc1 (centres undefined) | 118 |

Target: T3, Serine/threonine-protein kinase Nek3 (Homo sapiens) (UniProt P51956);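 note: residual NEK3 kinase activity given as percent of control, assayed in 8 mM MOPS buffer pH 7.0 containing 0.2 mM EDTA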
T3 sequence (whole entry): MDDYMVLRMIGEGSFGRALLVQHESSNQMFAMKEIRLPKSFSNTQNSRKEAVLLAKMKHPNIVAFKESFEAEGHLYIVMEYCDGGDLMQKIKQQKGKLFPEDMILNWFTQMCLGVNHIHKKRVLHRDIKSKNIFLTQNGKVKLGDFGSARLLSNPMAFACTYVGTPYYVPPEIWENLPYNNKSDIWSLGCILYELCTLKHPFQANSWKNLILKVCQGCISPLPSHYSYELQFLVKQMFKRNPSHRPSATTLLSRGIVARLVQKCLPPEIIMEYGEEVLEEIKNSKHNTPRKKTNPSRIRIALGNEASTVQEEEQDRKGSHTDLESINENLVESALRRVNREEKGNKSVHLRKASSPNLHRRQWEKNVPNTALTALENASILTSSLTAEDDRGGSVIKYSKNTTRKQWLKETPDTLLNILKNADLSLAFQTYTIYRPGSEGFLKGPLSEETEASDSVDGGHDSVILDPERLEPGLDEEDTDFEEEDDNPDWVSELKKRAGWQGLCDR
Conditions: at 1 µM

| SMILES | residual activity [%] |
| --- | --- |
| COc1ccc2c(c[n+](C)c3c4cc5c(cc4ccc23)OCO5)c1OC | 110 |
| COc1cc(OC)c(/C=C2\C(=O)Nc3ccccc32)c(OC)c1 | 80 |
| CC(C)(C)c1cc(C=C(C#N)C#N)cc(Br)c1O | 115 |
| O=C1Nc2ccc3ncsc3c2/C1=C/c1c[nH]cn1 | 102 |
| O=c1[nH]c2ccccc2n1C1CCN(Cc2ccc(-c3nc4cc5[nH]cnc5cc4nc3-c3ccccc3)cc2)CC1 | 111 |
| CCn1cnc2c(Nc3cccc(Cl)c3)nc(N[C@@H]3CCCC[C@@H]3N)nc21 | 75 |
| O=C1c2ccccc2-c2nc3nnnn3nc21 | 116 |
| N/C(=N\[N+](=O)[O-])N/N=C\c1ccc(-c2cccc([N+](=O)[O-])c2)o1 | 74 |
| CC(C)[C@H](CO)Nc1nc(Nc2cccc(Cl)c2)c2ncn(C(C)C)c2n1 | 84 |
| COC(=O)[C@@]1(O)C[C@H]2O[C@]1(C)n1c3ccccc3c3c4c(c5c6ccccc6n2c5c31)C(=O)NC4 | 65 |
| COc1cc2ncnc(Nc3ccc(OCc4ccccc4)cc3)c2cc1OC | 90 |
| CN[C@@H]1C[C@H]2O[C@@](C)([C@@H]1OC)n1c3ccccc3c3c4c(c5c6ccccc6n2c5c31)C(=O)NC4 | 105 |
| C[S+]([O-])c1ccc(-c2nc(-c3ccc(F)cc3)c(-c3ccncc3)[nH]2)cc1 (centres undefined) | 104 |
